Data reported in PubChem BioAssay (Tox21).
Results filed as inconclusive are left out. Activity calls are given as the source filed them. Unless noted, calls follow the shape of the dose curve; as a rule, active = well fitted curve in the direction sought with a large enough effect in the repeat runs; inconclusive = weak or mixed curves; inactive = no such curve, though single readings can be large; an effect the other way counts as inactive or inconclusive.

Experiments:
[1] = qHTS assay to identify small molecule agonists of the hypoxia (HIF-1) signaling pathway - cell viability counter screen (AID 1224844; calls by dose curve; also: nearly all actives have a fitted effect of over 50% in size)
Method in brief: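 Luminescent ATP content (CellTiter-Glo, 30 min, room temperature) served as the viability measure in HRE-bla ME-180 cells exposed to compounds for 17 hrs in low-serum medium (0.5% dialyzed FBS).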

[2] = qHTS assay to identify small molecule agonists of H2AX (AID 1224845; active = well fitted activation curve with a large enough effect in the signal ratio in the repeat runs, not every such curve was filed as active; the % refers to the signal ratio; also: potency is read from the fitted curve at half-maximal effect)
Method in brief: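 Wild-type CHO-K1 cells, plated overnight, exposed 3hr at 37C to 15 concentrations (0.76% DMSO final). Lysed, then HTRF anti-pH2AX (S139) cryptate and anti-H2AX-d2 antibodies, 24 hr room temperature; 665/620 nm emission read.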

[3] = qHTS assay to identify small molecule agonists of the hypoxia (HIF-1) signaling pathway (AID 1224846; active = well fitted activation curve with a large enough effect in the signal ratio in the repeat runs, not every such curve was filed as active; the % refers to the signal ratio)
Method in brief: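 Measured by blue/green FRET after loading CCF4-AM: beta-lactamase expressed from a hypoxia response element in ME-180 cells. Test agents were delivered in DMSO and left 17 hrs; cells had been plated 5 hrs earlier in low-serum (0.5% dialyzed FBS) medium.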

[4] = qHTS assay to identify small molecule agonists of H2AX - cell viability counter screen (AID 1224847; calls by dose curve; also: top concentration of the series differs between compounds; nearly all actives have a fitted effect of over 30% in size)
Method in brief: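 Wild-type CHO-K1 cells (10% FBS medium) were plated overnight at 37C, exposed to compounds at 15 concentrations for 3 hr at 37C (0.76% DMSO final), and viability was read as CellTiter-Glo luminescence after 30 min at room temperature.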

[5] = qHTS assay to identify small molecule antagonists of the estrogen related receptor (ERR) signaling pathway from Tox21 library (AID 1224848); also: nearly all actives have a fitted effect of over 50% in size
Method in brief: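 Luminescent reporter read-out (ONE-Glo) from NTP's ERR cell line after 18 h treatment at 37 C with DMSO-dissolved Tox21 compounds; cells pre-plated 6 h beforehand at 2,000 per well.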

[6] = qHTS assay to identify small molecule agonists of the estrogen related receptor (ERR) signaling pathway from Tox21 library (AID 1224849; calls by dose curve; also: nearly all actives have a fitted effect of over 15% in size)
Method in brief: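 We plated ERR reporter cells, waited 6 h, added compounds in DMSO by pin tool and incubated them 18 h at 37 C. ONE-Glo was then added and luminescence read after 30 min.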

[7] = A CellTox Green Cytotoxicity Assay to monitor cytotoxicity in HEK293 cells - 0 hour (AID 1224869); also: nearly all actives have a fitted effect of over 50% in size
Method in brief: (§1)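 Each value comes from one timepoint of a single continuous run in which HEK293 cells with CellTox Green were exposed to compound for up to 40 h at 37 C, dye fluorescence rising with cell death.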

[8] = qHTS RealTime-Glo MT Cell Viability Assay in HepG2 cells - 40 hour (AID 1224870); also: nearly all actives have a fitted effect of over 50% in size; also: potency is read from the fitted curve at half-maximal effect
Method in brief: (§2)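 HepG2 cells (600/well) mixed with RealTime-Glo MT reagent, settled 5 h at 37 C/5% CO2 before compound addition. Nonlytic NanoLuc luminescence from viable-cell prosubstrate reduction read repeatedly during 40 h treatment at 37 C.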

[9] = A CellTox Green Cytotoxicity Assay to monitor cytotoxicity in HEK293 cells - 40 hour (AID 1224871); also: nearly all actives have a fitted effect of over 45% in size
Method in brief: as §1

[10] = qHTS RealTime-Glo MT Cell Viability Assay in HEK293 cells - 16 hour (AID 1224872)
Method in brief: (§3)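 Homogeneous bioluminescent viability format in HEK293 cells (600 cells/well). Following 5 h at 37 C/5% CO2, 23 nL compound was pintooled; the signal was measured repeatedly during 40 h incubation.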

[11] = qHTS RealTime-Glo MT Cell Viability Assay in HepG2 cells - 8 hour (AID 1224873); also: nearly all actives have a fitted effect of over 55% in size
Method in brief: as §2

[12] = qHTS RealTime-Glo MT Cell Viability Assay in HEK293 cells - 40 hour (AID 1224874); conditions: RealTime-Glo luminescence; max response: stronger effect = lower value; also: nearly all actives have a fitted effect of over 50% in size
Method in brief: (§4)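 qHTS format; HEK293 cells with NanoLuc/prosubstrate reagent, 37 C/5% CO2 for 5 h pre-dosing; compounds 23 nL in DMSO; luminescence at each time point reflects viable cells.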

[13] = A CellTox Green Cytotoxicity Assay to monitor cytotoxicity in HEK293 cells - 24 hour (AID 1224875); also: series mostly up to about 77 µM; nearly all actives have a fitted effect of over 45% in size
Method in brief: as §1

[14] = A CellTox Green Cytotoxicity Assay to monitor cytotoxicity in HepG2 cells - 16 hour (AID 1224876); also: nearly all actives have a fitted effect of over 45% in size
Method in brief: (§5)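 Continuous culture of HepG2 cells with a membrane-impermeant DNA dye; rising fluorescence marks dead cells. Compound exposure lasted up to 40 h at 37 C, with reads every 8 h from 0 h.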

[15] = qHTS RealTime-Glo MT Cell Viability Assay in HepG2 cells - 32 hour (AID 1224877); also: nearly all actives have a fitted effect of over 55% in size; also: potency is read from the fitted curve at half-maximal effect
Method in brief: (§6)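 Cell number in HepG2 cultures estimated from NanoLuc luminescence generated by metabolic reduction of a prosubstrate by living cells. The homogeneous, nonlytic format allowed repeated reads at 0, 8, 16, 24, 32 and 40 h of compound exposure.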

[16] = A CellTox Green Cytotoxicity Assay to monitor cytotoxicity in HepG2 cells - 24 hour (AID 1224878); also: nearly all actives have a fitted effect of over 45% in size
Method in brief: as §5

[17] = qHTS RealTime-Glo MT Cell Viability Assay in HEK293 cells - 0 hour (AID 1224880)
Method in brief: as §4

[18] = qHTS RealTime-Glo MT Cell Viability Assay in HepG2 cells - 24 hour (AID 1224867); also: nearly all actives have a fitted effect of over 50% in size
Method in brief: as §6

[19] = qHTS RealTime-Glo MT Cell Viability Assay in HEK293 cells - 32 hour (AID 1224868)
Method in brief: as §3

[20] = A CellTox Green Cytotoxicity Assay to monitor cytotoxicity in HepG2 cells - 40 hour (AID 1224879); also: nearly all actives have a fitted effect of over 40% in size
Method in brief: as §5
% is scaled to controls: 0 for no effect and ±100 for the full control effect.

C=C(C)C(=O)OCC(O)CO (configuration not stated)
inactive: Potency [1] | Potency [2] | outcome [3] | outcome [4] | Potency [5] | outcome [6] | outcome [7] | Potency [8] | Potency [9] | Potency [10] | outcome [11] | max response [12] 2.31% | outcome [13] | outcome [14] | Potency [15] | outcome [16] | Potency [17]

Nc1ccn([C@@H]2O[C@H](CO)[C@@H](O)C2O)c(=O)n1 (some centres not stated)
inactive: Potency [1] | outcome [3] | outcome [4] | Potency [5] | outcome [6] | outcome [18] | Potency [19] | outcome [7] | Potency [8] | Potency [9] | Potency [10] | outcome [11] | max response [12] 6.25% | outcome [13] | outcome [14] | Potency [15] | outcome [16] | Potency [20] | Potency [17]
active: Potency [2] 56.6 µM

COc1ccc2cc1Oc1cc3c(cc1OC)CC[N+](C)(C)[C@H]3Cc1ccc(cc1)Oc1c(OC)c(OC)cc3c1[C@@H](C2)[N+](C)(C)CC3
active: Potency [8] 16.9 µM | Potency [15] 21.3 µM
inactive: Potency [1] | Potency [2] | outcome [3] | outcome [4] | Potency [5] | outcome [6] | Potency [19] | outcome [7] | Potency [9] | Potency [10] | outcome [11] | max response [12] -3.12% | outcome [13] | outcome [14] | outcome [16] | Potency [20] | Potency [17]

CC(C)c1ccc2ncccc2c1
inactive: Potency [1] | Potency [2] | outcome [3] | outcome [4] | Potency [5] | outcome [6] | outcome [18] | outcome [7] | Potency [8] | Potency [9] | Potency [10] | outcome [11] | max response [12] -0.522% | outcome [13] | outcome [14] | Potency [15] | outcome [16] | Potency [20] | Potency [17]

CCOCC(C)O (configuration not stated)
inactive: Potency [1] | Potency [2] | outcome [3] | outcome [4] | Potency [5] | outcome [6] | outcome [18] | Potency [19] | outcome [7] | Potency [8] | Potency [9] | outcome [11] | max response [12] -1.56% | outcome [13] | outcome [14] | Potency [15] | outcome [16] | Potency [20] | Potency [17]

COCCOC[C@H](CC1(C(=O)NC2CCC(C(=O)O)CC2)CCCC1)C(=O)Oc1ccc2c(c1)CCC2 (some centres not stated)
inactive: Potency [1] | Potency [2] | outcome [3] | outcome [4] | Potency [5] | Potency [19] | outcome [7] | Potency [8] | Potency [9] | Potency [10] | outcome [11] | max response [12] 5.36% | outcome [13] | outcome [14] | Potency [15] | outcome [16] | Potency [20] | Potency [17]

CCCCN1C=CN(C)C1
inactive: activity change, negative = cytotoxicity [1] -14.8% [at 15.8 µM] | activation (H2AX phosphorylation) [2] -0.0666% [at 31.6 µM] | activation [3] -0.256% [at 15.8 µM] | activity change, negative = cytotoxicity [4] -1.83% [at 31.6 µM] | activity, negative = inhibition [5] 18.5% [at 19 µM] | activity change, negative = cytotoxicity [18] 3.12% [at 15.8 µM] | activity change, negative = cytotoxic [19] 8.51% [at 15.8 µM] | activity change, negative = cytotoxic [8] -0.384% [at 15.8 µM] | cytotoxicity increase [9] -12.1% [at 15.8 µM] | activity change, negative = cytotoxicity [10] 5.82% [at 15.8 µM] | viability change, negative = cytotoxic [11] 2.13% [at 15.8 µM] | max response [12] 9.09% | activity change [13] -7.42% [at 15.8 µM] | cytotoxicity increase [14] -14.5% [at 15.8 µM] | activity change, negative = cytotoxic [15] -0.21% [at 15.8 µM] | cytotoxicity [16] -16.6% [at 15.8 µM] | cytotoxicity increase [20] -22.4% [at 15.8 µM] | activity change, negative = cytotoxicity [17] 0.0716% [at 15.8 µM]

C=COCC1CCC(COC=C)CC1 (configuration not stated)
inactive: Potency [1] | Potency [2] | outcome [3] | outcome [4] | Potency [5] | outcome [6] | outcome [18] | Potency [19] | outcome [7] | Potency [8] | Potency [9] | outcome [11] | max response [12] -3.6% | outcome [13] | Potency [15]

CC1(C)OC[C@@H](COC(=O)CCc2ccc(OC[C@@H](O)CNCCNC(=O)N3CCOCC3)cc2)O1
inactive: Potency [1] | Potency [2] | outcome [3] | outcome [4] | Potency [5] | outcome [6] | outcome [18] | Potency [19] | Potency [8] | Potency [9] | Potency [10] | outcome [11] | max response [12] 4.31% | outcome [13] | outcome [14] | Potency [15] | outcome [16] | Potency [17]

CC(COc1ccccc1)NN (configuration not stated)
inactive: Potency [1] | Potency [2] | outcome [3] | outcome [4] | Potency [5] | outcome [18] | Potency [19] | outcome [7] | Potency [8] | Potency [9] | Potency [10] | outcome [11] | max response [12] 2.34% | outcome [13] | outcome [14] | Potency [15] | outcome [16] | Potency [20] | Potency [17]

CCCCCCC#CC(=O)OC
inactive: Potency [1] | Potency [2] | outcome [3] | outcome [4] | Potency [5] | outcome [6] | outcome [18] | Potency [19] | outcome [7] | Potency [8] | Potency [9] | Potency [10] | outcome [11] | max response [12] 11.4% | outcome [13] | outcome [14] | Potency [15] | outcome [16] | Potency [20] | Potency [17]

O=C(CO)[C@@H](O)[C@H](O)[C@@H](O)CO
inactive: Potency [1] | Potency [2] | outcome [3] | outcome [4] | Potency [5] | outcome [18] | Potency [8] | Potency [9] | outcome [11] | max response [12] 5.66% | outcome [13] | Potency [15] | Potency [17]

CCC(C(=O)NC(=O)NC(C)=O)c1ccccc1 (configuration not stated)
inactive: Potency [1] | Potency [2] | outcome [3] | outcome [4] | Potency [5] | outcome [18] | Potency [19] | Potency [9] | Potency [10] | outcome [11] | max response [12] -7.54% | outcome [13] | outcome [14] | Potency [15] | outcome [16] | Potency [20] | Potency [17]
